# Source: PubChem (several laboratories)
# Rv3671c protease = inhibits the M. tuberculosis serine protease Rv3671c. inhibition, % at 5.96 µM. P9WHR9. 0.048% of 320,000 active; in the data active means inhibition above about 38%;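 further: extracellular domain of Rv3671c used as enzyme; 0% = enzyme with DMSO and 100% = no enzyme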
# RecA splice inh = blocks M. tuberculosis RecA intein splicing | inhibition, % (no concentration beside the values) | 0.75% of 290,000 active | cell-free RecA intein splicing, fluorescence; in the data active means inhibition above about 30%;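 further: 0% = vehicle wells and 100% = reference inhibitor control wells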
# Mtb bLac sens = beta-lactam sensitization of Mtb H37Rv; M. tuberculosis H37Rv growth with meropenem, percent inhibition; inhibition, % at 25 µM; 0.27% of 330,000 active; AID 434955; call rule not given here;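 further: growth measured after seven days incubation then overnight dye step; 0% = bacteria only wells and 100% = bacteria with antibiotic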
# FBA Mtb inh = inhibits M. tuberculosis FBA enzyme; inhibition, % at 1 µM; 2.3% of 360,000 active; purified M. tuberculosis FBA, fluorescence read-out;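 further: 0% = vehicle and 100% = reference inhibitor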
# GDH-TPI counter-1 = GDH-TPI coupled enzyme inhibition counter-screen | 1.2% of 360,000 active | inhibition, % at 4.8 µM | AID 588335 | GDH-TPI coupled enzyme counterscreen, NADH absorbance; in the data active means inhibition above about 30%;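 further: 0% = DMSO wells and 100% = wells lacking the enzyme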
# UGM FP inh = Mtb UDP-galactopyranose mutase inhibition | purified UGM, fluorescence polarization probe displacement | 0.06% of 320,000 active | inhibition, % at 10 µM | P9WIQ1; in the data active means inhibition above about 10%, passing the limit was not always enough
# Target sequence (P9WIQ1 whole entry, looked up): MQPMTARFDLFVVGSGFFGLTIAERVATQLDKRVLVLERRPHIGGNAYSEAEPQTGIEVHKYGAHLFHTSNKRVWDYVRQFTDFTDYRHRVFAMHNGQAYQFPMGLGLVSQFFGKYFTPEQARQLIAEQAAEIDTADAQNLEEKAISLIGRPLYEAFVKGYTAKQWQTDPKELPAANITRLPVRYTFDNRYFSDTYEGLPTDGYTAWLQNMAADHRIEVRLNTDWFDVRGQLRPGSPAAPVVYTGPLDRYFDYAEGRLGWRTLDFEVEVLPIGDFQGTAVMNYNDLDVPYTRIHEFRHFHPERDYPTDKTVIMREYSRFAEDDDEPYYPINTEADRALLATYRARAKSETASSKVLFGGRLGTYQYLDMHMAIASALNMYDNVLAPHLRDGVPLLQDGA
# Mtb FBA confirm = Mtb FBA inhibition, confirmed. shares compounds with FBA Mtb inh. purified M. tuberculosis FBA, fluorescence read-out. inhibition, % at 1 µM. 78% of 5,600 active;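 further: 0% = vehicle wells and 100% = reference inhibitor wells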
# GDH-TPI counter-2 = inhibits GDH-TPI coupling enzymes, flagging Mtb FBA hits; shares compounds with FBA Mtb inh; GDH-TPI coupled enzyme counterscreen, fluorescence; inhibition, % at 1 µM; 81% of 5,600 active; AID 652141; in the data active means inhibition above about 10%
# Starred values were filed as active, the others as inactive; . = no result given; + = active, no number. Only some compounds are listed: those with a hit (about 4% of all), similar ones and a draw of the others. Unless noted, no stated cut-off is given here; in the data, active means inhibition above about 27%; inactive means the rest.
SMILES,Rv3671c protease,RecA splice inh,Mtb bLac sens,FBA Mtb inh,GDH-TPI counter-1,UGM FP inh,Mtb FBA confirm,GDH-TPI counter-2
CC(=O)Nc1cc(-c2cccc(C(=O)NCCN(C)C)c2)cn2c(-c3ccc(S(C)(=O)=O)cc3)cnc12,.,.,.,61.2*,10.7,.,+,+
O=c1[nH]c(SCc2ccccc2F)nc2ccccc12,-0.1,-0.9,-9.8,0.8,1.6,1.1,.,.
CCOC(=O)N1CCN(CC(=O)NC(=O)Nc2ccc3c(c2)OCCO3)CC1,.,.,.,-4.0,1.4,.,.,.
COc1ccc(CC(=O)Nc2cccc(-c3cn4ccccc4n3)c2)cc1,-15.5,0.4,12.2,30.9*,6.3,0.8,122.7*,85.8*
O=C(CSc1cccc[n+]1[O-])Nc1ccc2c(c1)OCO2,4.5,-3.0,-13.1,-0.6,9.8,-0.4,.,.
CCO/C=C1\C(=O)N(CC)c2ccccc21,-5.9,1.3,-1.4,-1.2,0.0,2.6,.,.
CCn1ccnc1CN(C)Cc1c(C(=O)N2CCCCCCC2)nc2ccc(Cl)cn12,11.3,.,-2.9,0.2,4.5,2.4,.,.
Cc1cccc(-c2nnc(NC(=O)c3cccs3)s2)c1,-3.5,-2.3,3.0,-0.7,10.1,-0.9,.,.
Cc1ccc(NC(=O)COC(=O)C2CC3CCCC(C2)C3=O)c([N+](=O)[O-])c1 (centres undefined),0.9,.,-3.4,0.3,16.0,1.3,.,.
Cc1cc(=O)oc2cc(NC(=O)c3cccc(S(C)(=O)=O)c3)ccc12,-8.9,-2.7,3.6,33.6*,21.0,1.8,78.6*,61.6*
Cc1cccc2cc(C#N)c(NCCNC(=O)COc3ccccc3)nc12,1.2,-17.2,3.0,39.9*,2.1,-0.7,102.4*,88.8*
CC(C)NC(=O)c1onc(CSc2ccc(F)cc2)c1C(=O)NC(C)C,4.5,0.8,-2.6,1.1,1.3,1.1,.,.
Cc1cccc(C2=NN(c3ccccc3)[C@H](CO)[C@H]2c2ccc(F)cc2)c1,.,.,.,62.6*,2.7,.,91.2*,60.7*
CC(=O)N1CCC(C(=O)Nc2ccc(S(=O)(=O)N3CCCCC3)cc2)CC1,0.5,-0.4,-2.8,0.3,-3.4,0.3,.,.
N#C/C(=C\c1ccc(O)c(Br)c1)C(=O)NCc1ccccc1,0.7,0.7,1.3,-1.0,8.3,-1.0,.,.
CCOC(=O)c1nn(-c2ccc(Cl)cc2)c2nc(-c3ccc(C)cc3)c(C#N)c(=O)n12,-9.4,-3.1,16.3,6.0,5.6,1.6,.,.
COc1ccc(-c2[nH]nc3c2C(c2ccc(OC(=O)N4CCOCC4)cc2)C(C#N)=C(N)O3)cc1 (centres undefined),-8.6,.,-2.3,.,.,-1.6,.,.
CC(=O)c1ccccc1OCc1ccc(S(=O)(=O)Cc2ccccc2)cc1,-4.4,.,-2.5,1.1,2.6,3.0,.,.
COc1ccc2cc(C(=O)C3CCCN(C(=O)c4cnn(C(C)C)c4)C3)ccc2c1 (centres undefined),0.7,1.8,5.8,105.0*,13.5,-1.4,49.6*,39.3*
Cc1cccc(CC(=O)c2c[nH]c3ccccc23)c1,1.9,1.0,-1.7,-1.0,5.9,-0.4,.,.
Cc1ccc(C)c(S(=O)(=O)N(C)c2ccc(OC(=O)C3CCN(C(=O)Nc4ccccc4)CC3)cc2)c1,.,.,.,0.3,7.3,.,.,.
Cc1cc(OCC(=O)N2C[C@H]3C[C@@H](C2)c2cccc(=O)n2C3)c2c(C)c(C)c(=O)oc2c1,-1.8,.,-4.5,39.6*,8.8,-0.7,38.5*,22.9*
Cn1c(NCCCO)nc2c(c1=O)C1(CCCCC1)Cc1ccccc1-2,-0.8,.,1.1,65.5*,15.2,-2.0,121.9*,84.6*
C/C=C(\C)C(=O)O[C@@H]([C@H](O)c1cc2ccc(=O)oc2cc1OC)C(C)(C)O,-1.1,.,-8.0,38.5*,17.9,2.2,42.0*,22.6*
CCCCOc1ccccc1C1C(C(=O)OC)=CN(CC)C=C1C(=O)OC,5.6,-113.4,-3.4,62.8*,20.4,-0.8,7.4,1.4
SMILES,Rv3671c protease,RecA splice inh,Mtb bLac sens,FBA Mtb inh,GDH-TPI counter-1,UGM FP inh,Mtb FBA confirm,GDH-TPI counter-2
CCOc1ccc(CCNC(=O)COC(=O)/C=C/c2cccc(OC)c2)cc1OCC,-1.0,0.0,2.2,4.8,1.4,-3.6,.,.
CCOC(=O)c1c(NC(=O)COC(=O)Cc2c[nH]c3ccccc23)sc(C(=O)N(C)C)c1C,-14.1,-2.6,-0.3,2.6,4.2,2.8,.,.
Cc1cc(F)ccc1NCC(=O)Nc1ccccc1Br,-2.5,-1.3,6.7,50.2*,1.9,-0.9,46.5*,39.5*
CC(=O)Nc1ccc(N/C=C(\C#N)S(=O)(=O)c2ccc(Cl)cc2)cc1,-5.5,2.0,-2.5,3.2,14.7,-1.4,.,.
CCC(=O)Nc1c(C#N)c2nc3ccccc3nc2n1-c1ccccc1C,-7.0,-108.0,-5.7,36.3*,8.8,-1.2,75.7*,64.0*
COc1ccc(/C=N/Nc2nnc(Cc3ccc(OC)c(OC)c3)c(=O)[nH]2)cc1OC,-8.0,-5.6,2.3,-0.9,30.5,0.5,.,.
Cc1ccc(F)cc1NC(=O)CCNC(=O)c1ccc([N+](=O)[O-])cc1,-2.3,0.6,4.0,37.4*,0.0,-2.4,162.9*,124.2*
O=C(Nc1ccccc1)N1CCN(c2ccccc2)CC1,.,.,.,-0.8,11.6,.,.,.
COc1ccc2[nH]c(C(=O)O)c(CCN3C(=O)c4ccc(C(=O)O)cc4C3=O)c2c1,-9.0,-3.0,-2.4,2.5,-4.4,-0.3,.,.
CC(C)c1cc(=O)oc2c3c4c(cc12)CCCN4CCC3,-3.3,-66.2,0.1,39.4*,2.6,1.2,98.0*,86.5*
N#C/C(=C\c1ccc(Cl)cc1Cl)c1n[nH]c(Cn2cncn2)n1,0.5,5.8,5.5,36.2*,21.0,-1.4,+,164.8*
CCN(C(=O)CN1CCCCC1C)c1c(N)n(Cc2ccccc2)c(=O)[nH]c1=O (centres undefined),-5.5,.,-7.2,3.1,2.7,0.9,.,.
O=C(Cc1ccc(Cl)cc1)NCCS(=O)(=O)N1CCN(c2ccccc2F)CC1,0.2,-1.8,-17.3,1.9,2.5,0.8,.,.
COc1ccc(C(=O)N2CCCC(C(=O)N3CCCCCC3)C2)cc1 (centres undefined),-4.5,2.1,-1.6,-0.5,-7.7,-1.7,.,.
C=CCN1C(=O)N(c2ccccc2)C(=O)C1CC(=O)Nc1ccc(OC)cc1 (centres undefined),7.3,1.5,4.3,-3.8,3.9,1.7,.,.
CCn1c2ccccc2c(=O)c2ccccc21,-4.0,-272.9,-4.3,87.1*,6.6,3.4,5.0,-3.7
O=C(O)c1ccc2c(c1)C(=O)N(CCc1ccccc1)C2=O,-3.5,1.0,3.5,84.7*,-0.8,-2.3,173.6*,131.5*
CN(C(=O)c1cc([N+](=O)[O-])ccc1NCc1cccnc1)c1ccccc1,-8.0,-1.6,-0.7,-3.8,18.4,0.1,.,.
O=C(Nc1cccc2ccccc12)N1CCN(Cc2ccccc2)CC1,-7.2,2.7,11.3,32.8*,-12.8,0.7,96.3*,74.2*
Cc1ccc2nc(NCCNC(=O)c3ccccc3)c(C#N)cc2c1,-2.2,-27.8,-5.5,48.1*,3.0,-3.8,188.6*,144.2*
